Values joined by “and” are separate entries in the source; they are usually repeats but may differ in a detail not shown here. Equal values may be shown once. About 2,000 (36%) of roughly 5,500 compounds were called active. Roughly 18% stayed inconclusive and do not appear here. Cut-off read from the data, not from the text of the source: active = normalized growth mostly below about 0.91 (no sharp cut-off); inconclusive = no clear call, values can overlap the other calls; inactive = mostly above about 0.92. This is one part of the list.
Assay: chemical genetic growth profiling, strain panel (AID 1159580);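 note: tested at 20 µM; growth read once vehicle control cultures reached saturation at 30 °C; 1 = growth at the plate median or of vehicle wells; lower values mean less growth of the strain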
Conditions: S. cerevisiae deletion strains, growth OD

Measured: normalized growth

CC(C(=O)O)c1cccc(C(=O)c2ccccc2)c1 (stereo not drawn)
inactive: locus YAL013W, strain DEP1, active compounds read low 1.01 | locus YAL021C, strain ccr4, active compounds read low 0.995 | locus YAL026C, strain drs2, active compounds read low 0.981 | locus YAL030W, strain snc1, active compounds read low 0.997 | locus YAL040C, strain CLN3, active compounds read low 1 | locus YBL061C, strain skt5, active compounds read low 0.998 | locus YBR009C, strain hhf1, active compounds read low 0.979 | locus YBR021W, strain FUR4, active compounds read low 1.01 | locus YBR023C, strain chs3, active compounds read low 0.985 | locus YBR171W, strain sec66, active compounds read low 0.98 | locus YBR229C, strain ROT2, active compounds read low 1 | locus YBR231C, strain swc5, active compounds read low 1 | locus YBR279W, strain paf1, active compounds read low 0.972 | locus YCL011C, strain gbp2, active compounds read low 0.991 | locus YCL016C, strain dcc1, active compounds read low 0.969 | locus YCL029C, strain bik1, active compounds read low 0.962 | locus YCL061C, strain MRC1 (second series), active compounds read low 1.01 | locus YCL069W, strain vba3, active compounds read low 0.983 | locus YCR088W, strain abp1, active compounds read low 0.989 | locus YDL005C, strain med2, active compounds read low 0.98 | locus YDL035C, strain GPR1, active compounds read low 1 | locus YDL040C, strain nat1, active compounds read low 0.986 | locus YDL074C, strain BRE1, active compounds read low 1.06 | locus YDL101C, strain DUN1, active compounds read low 1 | locus YDL134C, strain PPH21, active compounds read low 0.994 | locus YDL185W, strain tfp1, active compounds read low 0.941 | locus YDL192W, strain arf1, active compounds read low 0.978 | locus YDR001C, strain nth1, active compounds read low 0.983 | locus YDR069C, strain doa4, active compounds read low 0.984 | locus YDR101C, strain arx1, active compounds read low 1.02 | locus YDR137W, strain rgp1, active compounds read low 0.953 | locus YDR159W, strain sac3, active compounds read low 0.928 | locus YDR162C, strain NBP2, active compounds read low 0.979 | locus YDR195W, strain ref2 1.02 | locus YDR297W, strain sur2, active compounds read low 0.982 | locus YDR318W, strain mcm21, active compounds read low 0.969 | locus YDR334W, strain swr1, active compounds read low 0.984 | locus YDR335W, strain msn5, active compounds read low 1.01 | locus YDR363W, strain ESC2, active compounds read low 0.998 | locus YDR388W, active compounds read low 0.989 | locus YDR392W, strain spt3, active compounds read low 0.871 | locus YDR502C, strain sam2, active compounds read low 1 | locus YEL003W, strain gim4, active compounds read low 1 | locus YEL037C, strain rad23, active compounds read low 0.987 | locus YEL061C, strain CIN8 (second series), active compounds read low 0.996 | locus YEL061C, strain CIN8, active compounds read low 1 | locus YER002W, strain NOP16, active compounds read low 0.992 | locus YER015W, strain faa2, active compounds read low 0.966 | locus YER016W, strain bim1, active compounds read low 0.974 | locus YER110C, active compounds read low 0.957 | locus YER111C, strain swi4, active compounds read low 0.979 | locus YER155C, strain BEM2 (second series), active compounds read low 0.986 | locus YER155C, strain BEM2, active compounds read low 0.994 | locus YER167W, strain BCK2, active compounds read low 1 | locus YFR010W, strain ubp6, active compounds read low 1 | locus YGL078C, strain dbp3, active compounds read low 0.99 | locus YGL086W, strain mad1, active compounds read low 1.01 | locus YGL167C, strain pmr1, active compounds read low 0.991 | locus YGL173C, strain kem1, active compounds read low 1.01 | locus YGL227W, strain vid30, active compounds read low 1 | locus YGL240W, strain doc1, active compounds read low 0.995 | locus YGL248W, strain PDE1, active compounds read low 1.02 | locus YGL253W, strain hxk2, active compounds read low 0.984 | locus YGR078C, strain PAC10, active compounds read low 1.02 | locus YGR135W, strain pre9, active compounds read low 0.958 | locus YGR229C, strain SMI1, active compounds read low 1.01 | locus YGR252W, strain gcn5, active compounds read low 1.03 | locus YHR013C, strain ard1, active compounds read low 0.964 | locus YHR027C, strain rpn1, active compounds read low 1.01 | locus YHR030C, strain SLT2, active compounds read low 0.982 and 1.04 | locus YHR079C, strain IRE1 (second series), active compounds read low 0.974 | locus YHR079C, strain IRE1, active compounds read low 1.04 | locus YHR094C, strain hxt1, active compounds read low 0.979 | locus YHR129C, strain ARP1, active compounds read low 0.987 | locus YHR142W, strain chs7, active compounds read low 0.966 | locus YHR200W, strain rpn10, active compounds read low 0.955 | locus YIL066C, strain RNR3, active compounds read low 1.02 | locus YIL073C, strain SPO22, active compounds read low 0.868 | locus YIL125W, strain kgd1, active compounds read low 0.984 | locus YIR030C, strain dcg1, active compounds read low 0.961 | locus YJL092W, strain hpr5, active compounds read low 0.997 | locus YJL095W, strain BCK1 (second series), active compounds read low 0.978 | locus YJL095W, strain BCK1, active compounds read low 1.05 and 1.01 | locus YJL115W, strain asf1, active compounds read low 0.98 | locus YJL129C, strain trk1, active compounds read low 0.942 | locus YJL134W, strain LCB3, active compounds read low 0.991 | locus YJL154C, strain vps35, active compounds read low 0.982 | locus YJL164C, strain tpk1, active compounds read low 0.985 | locus YJL166W, strain qcr8, active compounds read low 0.999 | locus YJL168C, strain set2, active compounds read low 0.978 | locus YJL187C, strain SWE1 (second series), active compounds read low 1.03 | locus YJR043C, strain POL32, active compounds read low 1.03 | locus YJR066W, strain TOR1, active compounds read low 0.965

Reference: PubChem BioAssay AID1159580 (chemical genetic matrix, 2015)
